Measurements published in the supplement of paper PMC3414501.
Where a name gives a salt, the structure may show the parent alone.
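Note: active if sensitivity score above 5.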

The compounds below were run on S. cerevisiae SK1 pCDA2-eGFP (USY613), sporulating (assay: CDA2-GFP sporulation assay sensitivity score (z-score vs DMSO controls); higher = stronger inhibition of sporulation, active = hit call of the paper).
`C[N+]1(C)CCC(OC(=O)C(O)(c2ccccc2)C2CCCC2)C1` (centres undefined) [Glycopyrrolate] (stock concentration (mM, diluted 1:100): 10) was tested, and the “CDA2-GFP sporulation assay sensitivity score” value was 1.55 (inactive).
For `CN1C2CCCC1CC(NC(=O)c1nn(C)c3ccccc13)C2` (centres undefined) [Granisetron hydrochloride] (stock concentration (mM, diluted 1:100): 9), the “CDA2-GFP sporulation assay sensitivity score” value was 2.25 (inactive).
With `CC(C(=O)O)c1ccc(CC2CCCC2=O)cc1` (centres undefined) [Loxoprofen sodium] (stock concentration (mM, diluted 1:100): 9.1) the “CDA2-GFP sporulation assay sensitivity score” value was -0.04 (inactive).
For `C#C[C@]1(O)CC[C@H]2[C@@H]3[C@H](C)CC4=C(CCC(=O)C4)[C@H]3CC[C@@]21C` [Tibolone] (stock concentration (mM, diluted 1:100): 10), the “CDA2-GFP sporulation assay sensitivity score” value was 5.97 (inactive).
In the case of `O=c1c(O[C@@H]2O[C@H](CO)[C@@H](O)[C@H](O)[C@H]2O)c(-c2ccc(O)c(O)c2)oc2cc(O)cc(O)c12` [Isoquercetrin] (stock concentration (mM, diluted 1:100): 10), the “CDA2-GFP sporulation assay sensitivity score” value is reported as -1.49 (inactive).
`COc1cc2nc(N3CCN(C(=O)C4CCCO4)CC3)nc(N)c2cc1OC` (centres undefined) [Terazosin] (stock concentration (mM, diluted 1:100): 9.5) was tested, and the “CDA2-GFP sporulation assay sensitivity score” value was 3.45 (inactive).
For `C[C@H](CCC(=O)O)[C@H]1CC[C@H]2[C@@H]3C(=O)C[C@@H]4CC(=O)CC[C@]4(C)[C@H]3CC(=O)[C@]12C` [Dehydrocholic acid] (stock concentration (mM, diluted 1:100): 10), the “CDA2-GFP sporulation assay sensitivity score” value was 0.09 (inactive).
`COc1cccc2c1C(=O)c1c(O)c3c(c(O)c1C2=O)C[C@@](O)(C(=O)CO)C[C@@H]3O[C@H]1C[C@H](N)[C@@H](O)[C@H](C)O1` [Epirubicin hydrochloride] (stock concentration (mM, diluted 1:100): 9.4) was tested, and the “CDA2-GFP sporulation assay sensitivity score” value was -0.4 (inactive).
In the case of `O=C(O)C[C@H](O)C[C@H](O)/C=C/c1c(C2CC2)nc2ccccc2c1-c1ccc(F)cc1` [Livalo] (stock concentration (mM, diluted 1:100): 5), the “CDA2-GFP sporulation assay sensitivity score” value is reported as 0.3 (inactive).
`COc1nc(C)nc(Cl)c1NC1=NCCN1` [Moxonidine hydrochloride] (stock concentration (mM, diluted 1:100): 9.2) was tested, and the “CDA2-GFP sporulation assay sensitivity score” value was 0.6 (inactive).
In the case of `C=CC1=C(C(=O)O)N2C(=O)[C@@H](NC(=O)/C(=N\O)c3csc(N)n3)[C@H]2SC1` [Cefdinir] (stock concentration (mM, diluted 1:100): 10), the “CDA2-GFP sporulation assay sensitivity score” value is reported as 3.95 (inactive).
In the case of `COc1ccc2c3c1O[C@H]1C[C@@H](O)C=C[C@@]31CCN(C)C2` [Galanthamine] (stock concentration (mM, diluted 1:100): 8.8), the “CDA2-GFP sporulation assay sensitivity score” value is reported as -0.36 (inactive).
`Cc1c(O)cccc1C(=O)N[C@@H](CSc1ccccc1)[C@H](O)CN1C[C@H]2CCCC[C@H]2C[C@H]1C(=O)NC(C)(C)C` [Nelfinavir mesylate] (stock concentration (mM, diluted 1:100): 8.6) was tested, and the “CDA2-GFP sporulation assay sensitivity score” value was 4.48 (inactive).
`c1cnc(N2CCN(Cc3ccc4c(c3)OCO4)CC2)nc1` [Piribedil] (stock concentration (mM, diluted 1:100): 9.7) was tested, and the “CDA2-GFP sporulation assay sensitivity score” value was 6.47 (inactive).
With `CC(=O)[C@H]1CC[C@H]2[C@@H]3CCC4=CC(=O)CC[C@]4(C)[C@H]3CC[C@]12C` [Progesterone] (stock concentration (mM, diluted 1:100): 10) the “CDA2-GFP sporulation assay sensitivity score” value was 16.2 (active).
`C[C@H]1O[C@H](O[C@H]2[C@H](O)[C@@H](O)[C@@H](O[C@H]3[C@H](O)[C@@H](O)C(O)O[C@@H]3CO)O[C@@H]2CO)[C@H](O)[C@@H](O)[C@@H]1N[C@H]1C=C(CO)[C@@H](O)[C@H](O)[C@H]1O` (some centres undefined) [Acarbose] (stock concentration (mM, diluted 1:100): 10) was tested, and the “CDA2-GFP sporulation assay sensitivity score” value was 0.28 (inactive).
In the case of `CN(C)CCC=C1c2ccccc2COc2ccccc21` [Doxepin] (stock concentration (mM, diluted 1:100): 10), the “CDA2-GFP sporulation assay sensitivity score” value is reported as 18.2 (active).
`O=C1CC2(CCCC2)CC(=O)N1CCNCC1COc2ccccc2O1` (centres undefined) (stock concentration (mM, diluted 1:100): 10) was tested, and the “CDA2-GFP sporulation assay sensitivity score” value was 19.1 (active).
`Cn1c(NCCN(CCO)CCCc2ccc([N+](=O)[O-])cc2)cc(=O)n(C)c1=O` [Nifekalant hydrochloride] (stock concentration (mM, diluted 1:100): 9.2) was tested, and the “CDA2-GFP sporulation assay sensitivity score” value was 0.47 (inactive).
